The full data set covers some 6,500 targets. This sample favours those with a hit. About 2% of all pairs of compound and target were hits. Unmarked numbers belong to inactive results.
Compound: COC(=O)C#Cc1ccccc1 [methyl 3-phenylpropiolate]
Assay: log2 ratio of iodoacetamide-alkyne labeling of the cysteine site, DMSO over compound (competition); higher = stronger covalent engagement of the cysteine by the compound, active = 1 or more
Conditions: 500 µM; treatment time 1 h; system: HEK293T cell lysate
Method in brief: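 Three replicates, each with duplicate channels, were prepared from HEK293T lysate (2 mg/mL) treated with vehicle or electrophile at 500 µM for 1 h at ambient temperature. Iodoacetamide alkyne was then applied for 1 h, and samples were clicked to sCIP-TMT reagents, pooled, trypsin-digested overnight at 37 °C, enriched on streptavidin, acid-eluted and analysed on Orbitrap Eclipse LC-MS/MS with FAIMS, with FragPipe quantification. The log2 competition ratio per cysteine is the mean control-channel divided by the mean compound-channel reporter intensity. Cysteines quantified in only one replicate were left out.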

Sequence of UniProt Q13263 (Q13263 whole entry, looked up): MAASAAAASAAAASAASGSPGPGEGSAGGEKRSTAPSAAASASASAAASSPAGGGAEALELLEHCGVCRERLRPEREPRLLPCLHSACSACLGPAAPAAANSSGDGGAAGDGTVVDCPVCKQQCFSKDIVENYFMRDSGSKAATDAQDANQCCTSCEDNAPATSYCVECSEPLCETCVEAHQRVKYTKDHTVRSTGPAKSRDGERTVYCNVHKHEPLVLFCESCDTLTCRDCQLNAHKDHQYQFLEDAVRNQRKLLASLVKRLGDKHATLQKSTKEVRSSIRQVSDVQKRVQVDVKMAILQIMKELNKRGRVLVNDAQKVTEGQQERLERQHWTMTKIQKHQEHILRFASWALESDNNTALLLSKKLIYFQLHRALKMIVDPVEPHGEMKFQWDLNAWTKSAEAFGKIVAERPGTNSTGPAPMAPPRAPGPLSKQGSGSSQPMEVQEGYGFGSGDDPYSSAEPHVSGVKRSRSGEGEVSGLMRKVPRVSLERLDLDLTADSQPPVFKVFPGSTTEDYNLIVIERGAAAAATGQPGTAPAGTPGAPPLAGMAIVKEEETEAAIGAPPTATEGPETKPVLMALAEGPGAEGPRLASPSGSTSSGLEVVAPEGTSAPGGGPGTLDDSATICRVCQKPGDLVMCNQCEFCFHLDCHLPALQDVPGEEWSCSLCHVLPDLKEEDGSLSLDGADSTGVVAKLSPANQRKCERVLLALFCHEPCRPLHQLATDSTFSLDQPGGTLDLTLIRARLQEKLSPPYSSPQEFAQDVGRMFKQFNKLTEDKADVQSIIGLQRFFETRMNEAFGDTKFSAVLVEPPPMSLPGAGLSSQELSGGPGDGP
Sequence of UniProt P53618 (P53618 whole entry, looked up): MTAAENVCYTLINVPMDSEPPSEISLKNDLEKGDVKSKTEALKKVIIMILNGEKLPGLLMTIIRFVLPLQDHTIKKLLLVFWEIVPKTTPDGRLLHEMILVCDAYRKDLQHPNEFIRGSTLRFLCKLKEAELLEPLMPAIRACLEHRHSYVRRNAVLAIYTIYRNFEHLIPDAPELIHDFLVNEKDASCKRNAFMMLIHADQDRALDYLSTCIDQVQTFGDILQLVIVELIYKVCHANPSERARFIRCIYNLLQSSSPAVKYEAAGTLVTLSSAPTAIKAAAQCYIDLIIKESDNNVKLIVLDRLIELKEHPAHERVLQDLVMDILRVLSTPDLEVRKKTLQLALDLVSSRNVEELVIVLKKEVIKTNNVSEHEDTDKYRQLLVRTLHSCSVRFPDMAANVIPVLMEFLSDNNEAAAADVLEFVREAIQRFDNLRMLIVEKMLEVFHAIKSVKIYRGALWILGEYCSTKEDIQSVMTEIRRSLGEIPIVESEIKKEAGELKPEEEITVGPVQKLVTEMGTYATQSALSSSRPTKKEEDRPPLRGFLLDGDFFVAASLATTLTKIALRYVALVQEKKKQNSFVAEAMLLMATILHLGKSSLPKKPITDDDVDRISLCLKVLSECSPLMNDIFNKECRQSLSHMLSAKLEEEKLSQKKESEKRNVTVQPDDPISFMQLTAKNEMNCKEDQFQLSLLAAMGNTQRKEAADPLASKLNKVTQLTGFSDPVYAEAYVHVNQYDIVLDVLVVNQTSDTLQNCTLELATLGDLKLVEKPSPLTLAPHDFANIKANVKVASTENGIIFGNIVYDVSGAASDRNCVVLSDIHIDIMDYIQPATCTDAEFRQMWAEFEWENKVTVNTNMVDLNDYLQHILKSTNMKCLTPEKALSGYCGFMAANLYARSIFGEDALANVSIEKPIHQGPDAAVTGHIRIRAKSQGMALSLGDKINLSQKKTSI
Sequence of UniProt Q00765 (Q00765 whole entry): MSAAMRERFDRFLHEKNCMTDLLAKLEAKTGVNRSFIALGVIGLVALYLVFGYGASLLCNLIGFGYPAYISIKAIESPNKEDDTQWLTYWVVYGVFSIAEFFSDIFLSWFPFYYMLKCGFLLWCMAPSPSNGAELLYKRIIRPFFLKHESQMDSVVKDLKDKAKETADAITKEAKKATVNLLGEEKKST
Sequence of UniProt Q13642 (Q13642 whole entry, looked up): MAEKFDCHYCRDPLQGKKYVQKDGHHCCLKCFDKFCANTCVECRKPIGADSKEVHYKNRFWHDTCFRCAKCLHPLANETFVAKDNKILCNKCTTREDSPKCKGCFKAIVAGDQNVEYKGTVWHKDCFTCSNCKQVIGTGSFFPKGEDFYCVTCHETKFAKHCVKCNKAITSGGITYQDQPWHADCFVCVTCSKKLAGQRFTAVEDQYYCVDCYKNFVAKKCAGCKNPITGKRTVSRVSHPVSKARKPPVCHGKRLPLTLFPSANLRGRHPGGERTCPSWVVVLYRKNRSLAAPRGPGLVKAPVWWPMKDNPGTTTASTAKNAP
Sequence of UniProt P57678 (P57678 whole entry, looked up): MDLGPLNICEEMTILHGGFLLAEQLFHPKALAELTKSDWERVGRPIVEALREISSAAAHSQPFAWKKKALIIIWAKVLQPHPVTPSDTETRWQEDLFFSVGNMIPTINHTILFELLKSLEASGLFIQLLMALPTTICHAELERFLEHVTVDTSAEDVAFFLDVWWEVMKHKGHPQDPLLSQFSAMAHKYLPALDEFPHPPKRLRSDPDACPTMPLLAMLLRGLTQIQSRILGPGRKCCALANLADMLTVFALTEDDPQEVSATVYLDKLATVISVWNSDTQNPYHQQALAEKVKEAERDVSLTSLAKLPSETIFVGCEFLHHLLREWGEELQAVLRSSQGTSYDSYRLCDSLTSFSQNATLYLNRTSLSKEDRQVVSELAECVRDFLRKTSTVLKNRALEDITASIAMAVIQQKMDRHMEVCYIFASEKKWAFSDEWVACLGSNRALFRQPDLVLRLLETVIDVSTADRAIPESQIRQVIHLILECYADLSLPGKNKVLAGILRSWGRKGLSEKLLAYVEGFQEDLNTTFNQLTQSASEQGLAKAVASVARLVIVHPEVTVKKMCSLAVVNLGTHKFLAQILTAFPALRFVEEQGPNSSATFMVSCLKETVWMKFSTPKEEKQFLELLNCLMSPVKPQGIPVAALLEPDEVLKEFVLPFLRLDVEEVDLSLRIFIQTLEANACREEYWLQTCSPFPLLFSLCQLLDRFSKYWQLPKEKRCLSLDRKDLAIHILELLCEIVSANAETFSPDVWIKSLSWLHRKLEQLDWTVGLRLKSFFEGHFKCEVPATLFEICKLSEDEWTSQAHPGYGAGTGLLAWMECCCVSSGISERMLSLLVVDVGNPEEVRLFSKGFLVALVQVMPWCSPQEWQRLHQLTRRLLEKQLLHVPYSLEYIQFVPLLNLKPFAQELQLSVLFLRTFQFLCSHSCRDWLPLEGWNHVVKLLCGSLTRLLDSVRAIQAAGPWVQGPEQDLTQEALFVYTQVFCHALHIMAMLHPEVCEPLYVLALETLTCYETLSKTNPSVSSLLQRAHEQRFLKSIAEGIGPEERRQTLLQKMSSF
Sequence of UniProt P62633 (P62633 whole entry, looked up): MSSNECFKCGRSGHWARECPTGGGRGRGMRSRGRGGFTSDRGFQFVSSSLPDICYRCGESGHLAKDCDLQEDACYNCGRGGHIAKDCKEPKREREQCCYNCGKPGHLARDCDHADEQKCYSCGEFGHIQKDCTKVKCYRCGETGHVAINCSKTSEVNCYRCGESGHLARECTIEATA
Sequence of UniProt Q13111 (Q13111 whole entry, looked up): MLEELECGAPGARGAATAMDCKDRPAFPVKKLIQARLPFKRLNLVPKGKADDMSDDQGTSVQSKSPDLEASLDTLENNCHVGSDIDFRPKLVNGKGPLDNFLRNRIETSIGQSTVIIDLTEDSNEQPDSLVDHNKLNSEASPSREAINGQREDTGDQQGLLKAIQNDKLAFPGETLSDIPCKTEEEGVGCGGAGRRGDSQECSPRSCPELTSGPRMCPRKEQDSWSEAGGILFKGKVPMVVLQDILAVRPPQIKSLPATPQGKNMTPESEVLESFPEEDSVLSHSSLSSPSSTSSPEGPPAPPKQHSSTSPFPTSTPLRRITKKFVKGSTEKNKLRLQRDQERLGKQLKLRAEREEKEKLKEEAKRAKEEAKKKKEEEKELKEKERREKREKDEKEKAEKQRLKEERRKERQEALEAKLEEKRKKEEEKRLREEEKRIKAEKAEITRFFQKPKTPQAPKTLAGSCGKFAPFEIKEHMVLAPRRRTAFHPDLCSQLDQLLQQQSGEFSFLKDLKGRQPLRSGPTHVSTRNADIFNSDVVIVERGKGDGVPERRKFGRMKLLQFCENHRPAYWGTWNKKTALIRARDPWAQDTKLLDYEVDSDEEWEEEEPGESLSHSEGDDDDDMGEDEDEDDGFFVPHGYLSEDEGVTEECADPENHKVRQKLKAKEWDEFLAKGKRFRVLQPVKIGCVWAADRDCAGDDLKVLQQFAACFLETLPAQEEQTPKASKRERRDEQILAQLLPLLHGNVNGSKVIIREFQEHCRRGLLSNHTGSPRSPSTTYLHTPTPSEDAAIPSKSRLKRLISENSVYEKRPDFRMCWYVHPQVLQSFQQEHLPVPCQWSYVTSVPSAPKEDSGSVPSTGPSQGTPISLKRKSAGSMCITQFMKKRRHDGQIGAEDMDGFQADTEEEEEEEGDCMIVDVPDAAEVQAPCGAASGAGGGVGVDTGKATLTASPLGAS
Sequence of UniProt Q13526 (Q13526 whole entry, looked up): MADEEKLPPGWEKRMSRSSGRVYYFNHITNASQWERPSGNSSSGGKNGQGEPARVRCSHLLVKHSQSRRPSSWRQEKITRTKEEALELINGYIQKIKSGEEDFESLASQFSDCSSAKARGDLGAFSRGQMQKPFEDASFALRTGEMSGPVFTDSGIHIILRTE
Sequence of UniProt P53597 (P53597 whole entry, looked up): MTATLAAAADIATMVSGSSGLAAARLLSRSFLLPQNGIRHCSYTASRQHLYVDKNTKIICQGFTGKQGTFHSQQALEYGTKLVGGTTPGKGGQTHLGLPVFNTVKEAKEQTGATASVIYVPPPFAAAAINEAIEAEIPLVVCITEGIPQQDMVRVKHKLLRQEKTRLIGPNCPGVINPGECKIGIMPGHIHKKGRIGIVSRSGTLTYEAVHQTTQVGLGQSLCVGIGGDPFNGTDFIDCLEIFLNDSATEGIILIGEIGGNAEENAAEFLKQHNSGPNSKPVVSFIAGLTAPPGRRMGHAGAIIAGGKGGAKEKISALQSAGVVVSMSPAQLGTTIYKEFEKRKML

Target	log2 ratio of iodoacetamide-alkyne labeling
CNBP C140 (UniProt P62633)	0.134
ADAR C649 (UniProt P55265)	0.375
FHL3 C150 (UniProt Q13643)	0.146
UniProt Q15365_C194	1.08 (active)
ACLY C20 (UniProt P53396)	0.357
P86790_C358 (UniProt P86791+P86790)	0.213
NUMA1 C375 (UniProt Q14980)	-0.109
REEP5 C18 (UniProt Q00765)	0.482
NSUN2 C184 (UniProt Q08J23)	-0.0329
GEN1 C668 (UniProt Q17RS7)	0.0186
FHL1 C10 (UniProt Q13642)	-0.136
UniProt Q5H9L4_C158	1.09 (active)
KIF11 C450 (UniProt P52732)	0.0207
UniProt P78527_C4061	0.465
AKAP12 C1399 (UniProt Q02952)	1.16 (active)
CHAF1A C190 (UniProt Q13111)	1.08 (active)
COPB1 C248 (UniProt P53618)	-0.00654
UniProt P62280_C60	2.21 (active)

Target	log2 ratio of iodoacetamide-alkyne labeling
ACOX1 C199 (UniProt Q15067)	0.0457
SMC1A C987 (UniProt Q14683)	0.473
SUCLG1 C181 (UniProt P53597)	1.72 (active)
BPTF C1357 (UniProt Q12830)	0.53
MTA1 C512 (UniProt Q13330)	0.481
CTTN C112 (UniProt Q14247)	0.88
PITRM1 C313 (UniProt Q5JRX3)	0.195
NUMA1 C658 (UniProt Q14980)	-0.0504
UniProt P62258_C97	-0.063
GEMIN4 C382 (UniProt P57678)	0.0965
UniProt Q00341_C948	0.167
PIN1 C57 (UniProt Q13526)	-0.187
RRP12 C799 (UniProt Q5JTH9)	0.107
DST C7524 (UniProt Q03001)	0.174
BOP1 C373 (UniProt Q14137)	0.0315
PITRM1 C556 (UniProt Q5JRX3)	0.0671
TRIM28 C717 (UniProt Q13263)	-0.00982
